{"source": "PubChem BioAssay AID1053126", "about": "(Broad Institute, 2014)", "note": "Measured potencies and affinities stand elsewhere. Values without a mark were called inactive.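 The calls were made as follows: active = cell killing with a fitted half-effect concentration at or below twice the top valid dose; inconclusive = flat curve with 30 to 70 percent drop, or poor fit; inactive = the rest.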"}
{"assay": "HEK293T cell cytotoxicity, dose response, cytotoxicity control, ATP luminescence, cherry-pick, set 6 (AID 1053126);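 also: 0% = neutral control wells and -100% = mitoxantrone 10 µM positive control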", "settings": "HEK293T viability, CellTiter-Glo ATP luminescence, 72 h; series mostly up to 26 µM; activity change, negative = cytotoxicity: at the top concentration", "units": {"activity change, negative = cytotoxicity": "%"}}
{"compound": "Cc1cccn2c(=O)c3cc(C(N)=S)c(=N)n(CCCOC(C)C)c3nc12", "activity change, negative = cytotoxicity": -7.65}
{"compound": "Nc1cccc2c1C(=O)N(c1ccccc1)C2=O", "activity change, negative = cytotoxicity": -15.3}
{"compound": "CCOc1ccc2nc(NCCCNC(=O)c3cc(OC)c(OC)c(OC)c3)c(C#N)cc2c1", "activity change, negative = cytotoxicity": -13.6}
{"compound": "Cc1cccn2c(=O)c3cc(C(=O)NCc4ccco4)c(=N)n(CCc4ccccc4)c3nc12", "activity change, negative = cytotoxicity": -5.68}
{"compound": "COc1ccccc1/C=N/Nc1nc(C)cc(=O)[nH]1", "activity change, negative = cytotoxicity": -8.08}
{"compound": "CCc1nnc(NC(=O)c2ccc(-c3ccccc3F)o2)s1", "activity change, negative = cytotoxicity": -0.088}
{"compound": "O=C(O)c1[nH]c2ccccc2c1C(c1cc(Br)ccc1O)c1c(C(=O)O)[nH]c2ccccc12", "activity change, negative = cytotoxicity": 25.2}
{"compound": "O=c1oc2c(CN3CCCCC3)c(O)ccc2cc1-c1nc2ccccc2[nH]1", "activity change, negative = cytotoxicity": -14.8}
{"compound": "CCN(CC)c1ccc2c(C)c(Cl)c(=O)oc2c1", "activity change, negative = cytotoxicity": 15.3}
{"compound": "Cc1cc(OC(=O)c2ccccc2Cl)ccc1N1C(=O)CCC1=O", "activity change, negative = cytotoxicity": 37.2}
{"compound": "CSC1=NSC2=NC(=O)/C(=C/c3coc4ccc(O)cc4c3=O)C(=N)N12", "activity change, negative = cytotoxicity": -22.3}
{"compound": "N=c1c(C(=O)NCC2CCCO2)cc2c(=O)n3ccccc3nc2n1Cc1ccc(Cl)cc1", "note": "(stereo not drawn)", "activity change, negative = cytotoxicity": 1.9}
{"compound": "COc1ccccc1C(=O)c1cc2ccc(O)cc2oc1=O", "activity change, negative = cytotoxicity": -13.3}
{"compound": "COCCCOc1cc(NCc2ccccc2)c2ncn(C(C)C)c2c1", "activity change, negative = cytotoxicity": 0.369}
{"compound": "COc1cccc(N2CCN(C(=O)C3CCCN(S(=O)(=O)c4cnc[nH]4)C3)CC2)c1", "note": "(stereo not drawn)", "activity change, negative = cytotoxicity": 34.1}
{"compound": "N=c1oc2cc(O)ccc2cc1C(=O)Nc1nc2ccccc2s1", "activity change, negative = cytotoxicity": -12.6}
{"compound": "O=C(NS(=O)(=O)c1ccc(Cl)s1)c1ccccc1", "activity change, negative = cytotoxicity": -4.68}
{"compound": "CC(=O)NNc1cc(N2CCOCC2)nc(N2CCOCC2)n1", "activity change, negative = cytotoxicity": -6.77}
{"compound": "CNNC(=S)NC1CC2CC1C1C=CCC21", "note": "(stereo not drawn)", "activity change, negative = cytotoxicity": 19.1}
{"compound": "Cc1c(C(=O)NCc2ccc3c(c2)OCCO3)sc(=O)n1Cc1ccccc1F", "activity change, negative = cytotoxicity": -6.29}
{"compound": "Cc1c(C(=O)NCc2cccc([N+](=O)[O-])c2)sc(=O)n1Cc1cccc(F)c1", "activity change, negative = cytotoxicity": -15.5}
{"compound": "CC(=O)OC[C@@H]1CN(Cc2ccccc2)C[C@H](n2cnc3c(N(C)C(C)C)ncnc32)O1", "activity change, negative = cytotoxicity": -10.5}
{"compound": "CC1CCCCC1NC(=O)CN1C(=O)c2cccc(N)c2C1=O", "note": "(stereo not drawn)", "activity change, negative = cytotoxicity": 33.5}
{"compound": "N#C/C(=C\\c1ccco1)C(=O)Nc1cccc2ncccc12", "activity change, negative = cytotoxicity": 6.1}
{"compound": "COC(=O)C1=CN(Cc2ccc(OC)c(OC)c2)C=C(C(=O)OC)C1c1cccc(F)c1", "activity change, negative = cytotoxicity": -13.2}
{"compound": "O=c1oc2cc(O)ccc2cc1S(=O)(=O)c1ccccc1", "activity change, negative = cytotoxicity": -5.95}
{"compound": "CC(C)CCn1c(CN2CC(C)OC(C)C2)nc2c1c(=O)n(C)c(=O)n2C", "note": "(stereo not drawn)", "activity change, negative = cytotoxicity": 2.88}
{"compound": "O=C(CCCN1C(=O)CSc2ncccc21)N1CCN(Cc2ccccc2)CC1", "activity change, negative = cytotoxicity": -10.1}
{"compound": "COc1ccc(S(=O)(=O)Cc2ccc(C(=O)N3CCN(Cc4ccccc4)CC3)o2)cc1", "activity change, negative = cytotoxicity": 43.5}
{"compound": "CCC(Sc1nc(N)c(NC(=O)c2ccc(OC)cc2)c(=O)[nH]1)C(=O)O", "note": "(stereo not drawn)", "activity change, negative = cytotoxicity": -12.8}
{"compound": "CCN(CC)c1ccc2cc(C#N)c(=O)oc2c1", "activity change, negative = cytotoxicity": -1.21}
{"compound": "CCOCCCNc1c(CC)c(C)c(C#N)c2nc3ccccc3n12", "activity change, negative = cytotoxicity": -2.89}
{"compound": "CCOC(=O)c1cc2c(=O)n3ccccc3nc2n(Cc2ccc(Cl)cc2)c1=N", "activity change, negative = cytotoxicity": 7.6}
{"compound": "COc1ccc(CCN=C(N)NS(=O)(=O)c2ccc(F)cc2)cc1", "activity change, negative = cytotoxicity": -15.2}
{"compound": "Cn1cnc(S(=O)(=O)Nc2ccc(OC(F)(F)F)cc2)c1", "activity change, negative = cytotoxicity": 16.4}
{"compound": "CCOCCCNc1nc2nc3ccc(C)cn3c(=O)c2cc1C(=O)NCC1CCCO1", "note": "(stereo not drawn)", "activity change, negative = cytotoxicity": -3.04}
{"compound": "O=C(NCc1ccc(F)cc1)C1CCCN1C(=O)Nc1cccc(F)c1", "note": "(stereo not drawn)", "activity change, negative = cytotoxicity": 1.02}
{"compound": "COc1ccc(C2C3=C(CCCC3=O)N(CC(=O)O)C3=C2C(=O)CCC3)cc1Cl", "activity change, negative = cytotoxicity": -6.96}
